We go through 10 compounds from PubChem BioAssay (NCATS).

Records with an inconclusive call do not appear. The source made the active and inactive calls. Unless noted, calls follow the shape of the dose curve; as a rule, active = well fitted curve in the direction sought with a large enough effect; inconclusive = small, poorly fitted or top-dose-only effect, or another doubt; inactive = no such curve, though single readings can be large; an effect the other way counts as inactive or inconclusive.

In assay [1] the target is Metallo-beta-lactamase type 2 (Klebsiella pneumoniae) (UniProt C7C422). Nature of the assay: qHTS to identify inhibitors of the New Delhi Metallo-beta-lactamase (NDM): assay validation screen against the NCATS LOPAC Collection (AID 1794843).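 Also: nitrocefin turnover by NDM-1 measured as 485 nm absorbance at plateau; % is scaled to controls: 0 for no effect and ±100 for the full control effect.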 The gist of the method: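 Nitrocefin hydrolysis (50 uM substrate stock) by NDM-1, 2 nM final, was followed by 485 nm absorbance after compound preincubation; buffer was 50 mM HEPES pH 7.0, 1 uM ZnSO4, 0.01% Tween20.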
Chain of Metallo-beta-lactamase type 2 (Klebsiella pneumoniae) (C7C422 whole entry, looked up): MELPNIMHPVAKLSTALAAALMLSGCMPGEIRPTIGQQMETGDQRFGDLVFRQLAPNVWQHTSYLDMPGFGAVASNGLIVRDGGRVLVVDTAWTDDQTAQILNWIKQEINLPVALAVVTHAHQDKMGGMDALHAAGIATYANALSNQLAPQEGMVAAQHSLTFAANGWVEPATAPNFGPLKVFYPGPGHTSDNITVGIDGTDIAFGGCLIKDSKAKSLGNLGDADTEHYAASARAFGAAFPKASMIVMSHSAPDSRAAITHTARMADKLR
Background: Quantitative high-throughput screening tests each substance at several concentrations.

In assay [2] the target is Glutathione peroxidase 1 (Homo sapiens) (UniProt P07203). In words: Primary qHTS Assay for Inhibitors of Recombinant Selenoprotein Glutathione Peroxidase 1 (GPX1) (AID 1845191). Also: nearly all actives have a fitted effect of over 65% in size. As to activity, negative = inhibition: % is scaled to controls: 0 for no effect and ±100 for the full control effect. The method, boiled down:
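GR-coupled readout: NADPH consumption tracked by fluorescence, ex 340/em 450 nm, at t=0 and after 15 min at RT. Final mix 10 nM GPX1, 1 mM GSH, 0.5 mM CHP, 0.5 mM NADPH, 100 nM GR, 0.01% BSA, following 30 min enzyme–compound preincubation.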

Assay [3] concerns the target Phospholipid hydroperoxide glutathione peroxidase GPX4 (Homo sapiens) (UniProt P36969). In words: Primary qHTS Assay for Inhibitors of Recombinant Selenoprotein Glutathione Peroxidase 4 (GPX4) (AID 1845192). Also: nearly all actives have a fitted effect of over 65% in size. As to conditions: outcome: dose series up to 50 µM unless noted. The gist of the method: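 Steps: GPX4 plus compound, 30 min RT; add GR/GSH/NADPH master mix; start with cumene hydroperoxide; read 340/450 nm fluorescence at 0 and 15 min. Finals were 200 nM GPX4, 1 mM GSH, 0.5 mM CHP, 0.5 mM NADPH, 100 nM GR.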

Assay [4] is described as follows: qHTS profiling for inhibitors of Plasmodium falciparum proliferation (AID 504749). Also: potency is read from the fitted curve at half-maximal effect.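 As to activity, negative = inhibition: 0% = DMSO vehicle and full inhibition = artemisinin control.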 As to all read-outs here: nearly all actives have a fitted effect of over 60% in size. As to conditions: P. falciparum in erythrocytes, SYBR Green DNA, 72 h; for activity, negative = inhibition: at 28.7 µM (top of the series). The method, boiled down: (§1)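 Each compound contacts P. falciparum-infected red blood cells for 72 h at 37 C; lysis buffer (Tris, EDTA, saponin, Triton X, SYBR Green I) is added and fluorescence measured next morning; values normalized to controls.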

The test system of assay [5] is 3D7. The description is as above. As to conditions: P. falciparum in erythrocytes, SYBR Green DNA, 72 h; series mostly up to 28.7 µM. The method, boiled down: as §1
The subject of assay [6] is 7G8. The description is as above. As to conditions: P. falciparum in erythrocytes, SYBR Green DNA, 72 h; series mostly up to 28.7 µM. The gist of the method:
as §1

The subject of assay [7] is ATS189. The description is as above. As to conditions: P. falciparum in erythrocytes, SYBR Green DNA, 72 h; series mostly up to 28.7 µM. The gist of the method: as §1
Assay [8] deals with C2A. The assay is described as above. The following applies: P. falciparum in erythrocytes, SYBR Green DNA, 72 h; series mostly up to 28.7 µM. The method, boiled down: as §1
The test system of assay [9] is CP185. Described as above. The following applies: P. falciparum in erythrocytes, SYBR Green DNA, 72 h; series mostly up to 28.7 µM. The gist of the method:
as §1

Assay [10] concerns CP194. Described as above. As to conditions: P. falciparum in erythrocytes, SYBR Green DNA, 72 h; series mostly up to 28.7 µM. The gist of the method: as §1
Assay [11] in a line: qHTS drug screen for cell cycle checkpoint inhibitors in PARPi-resistant BRCA-mutant ovarian cancer cell lines. (AID 1963452; calls by dose curve). As to conditions: PEO1/OlaR viability, CellTiter-Glo luminescence, 96 h, stronger effect = lower value. The method, boiled down:
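PEO1, PEO4 and PEO1/OlaR ovarian cancer cells, 600 per well, exposed 96 h at 37C to a dilution series. Viability read by CellTiter-Glo luminescence, normalized to DMSO and empty wells; activity summarized as Z-AUC.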

For assay [12], the system named is CP191. Nature of the assay: qHTS profiling for inhibitors of Plasmodium falciparum proliferation (AID 504749). Also: nearly all actives have a fitted effect of over 60% in size. Also: potency is read from the fitted curve at half-maximal effect.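 As to activity, negative = inhibition: 0% = DMSO vehicle and full inhibition = artemisinin control.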 As to conditions: P. falciparum in erythrocytes, SYBR Green DNA, 72 h; series mostly up to 28.7 µM. The method, boiled down: as §1
Assay [13] deals with CP192. Described as above. As to conditions: P. falciparum in erythrocytes, SYBR Green DNA, 72 h; series mostly up to 28.7 µM. The method, boiled down: as §1
Assay [14] relates to AA1029. Described as above. As to conditions: P. falciparum in erythrocytes, SYBR Green DNA, 72 h; series mostly up to 28.7 µM. The gist of the method:
as §1

Assay [15] has as its system AS120. Described as above. The following applies: P. falciparum in erythrocytes, SYBR Green DNA, 72 h; series mostly up to 28.7 µM. The gist of the method:
as §1

Assay [16] deals with ATS95. The assay is described as above. The following applies: P. falciparum in erythrocytes, SYBR Green DNA, 72 h; series mostly up to 28.7 µM. The method, boiled down:
as §1

Chain of Glutathione peroxidase 1 (Homo sapiens) (P07203 whole entry, looked up): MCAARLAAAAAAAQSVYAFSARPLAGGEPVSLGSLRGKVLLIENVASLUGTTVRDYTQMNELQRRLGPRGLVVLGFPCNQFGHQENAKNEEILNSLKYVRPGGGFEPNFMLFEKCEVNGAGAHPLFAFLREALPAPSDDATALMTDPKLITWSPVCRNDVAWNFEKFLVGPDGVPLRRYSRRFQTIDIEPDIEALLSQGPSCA
Chain of Phospholipid hydroperoxide glutathione peroxidase GPX4 (Homo sapiens) (P36969 whole entry, looked up): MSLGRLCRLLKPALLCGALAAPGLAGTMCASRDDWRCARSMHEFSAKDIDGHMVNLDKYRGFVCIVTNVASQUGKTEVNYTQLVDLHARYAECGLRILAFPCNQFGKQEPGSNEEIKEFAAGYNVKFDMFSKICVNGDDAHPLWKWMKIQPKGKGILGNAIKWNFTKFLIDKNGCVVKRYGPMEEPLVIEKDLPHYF

For `CN(C)C/C=C(/c1ccc(Br)cc1)c1cccnc1`, the Potency entry in assay [1], in [2], in assay [5], in [7], in [8] and in assay [9] was “inactive” throughout. For the same compound, in [10], the Potency entry was “inactive”. In addition, in [3], the result was inactive. Besides, the activity, negative = inhibition in assay [4] (parasite line A) is -2.53% (inactive). Also, the Potency in assay [6] was 8.91 µM (active).
As to `CC(C)COCC(CN(Cc1ccccc1)c1ccccc1)N1CCCC1` (stereo unspecified), the Potency result in assay [1], in [2], in assay [5], in assay [7], in [8] and in assay [12] was “inactive” each time. For the same compound, the Potency entry in assay [13] and in assay [10] was “inactive” each time. Besides, the values for the Z-AUC in [11], in assay [11] (measured here: PEO1 parental Z-AUC) and in assay [11] (measured here: PEO4 Z-AUC) were 1.09 (inactive), 0.789 and 0.389, respectively.
With `CCNC(=O)N1CCN(CCCC(c2ccc(F)cc2)c2ccc(F)cc2)CC1`, in assay [1], the Potency entry was “inactive”. Also, the outcome in assay [3] was inactive. The Potency in assay [4] (parasite line A) is 1.12 µM (active); in assay [4] (parasite line B), 1.26 µM (active); in [5], 7.08 µM (active); in [6], 2 µM (active); in assay [14], 2.24 µM (active); in assay [15] it was 2.24 µM (active). Also, the Potency in [7] was 1.12 µM (active); in assay [16], 2.24 µM (active); in [8], 1.41 µM (active); in [9] it was 0.447 µM (active); in assay [12], 1.12 µM (active); in [13], 7.57 µM (active). Further, the Potency in assay [10] is 7.57 µM (active).
For `COCC(=O)O[C@]1(CCN(C)CCCc2nc3ccccc3[nH]2)CCc2cc(F)ccc2[C@@H]1C(C)C`, the Potency entry in assay [1] was “inactive”. Besides, the outcome in assay [3] was inactive. Further, the Potency is 3.55 µM (active) in [4] (parasite line A); 5.01 µM (active) in [4] (parasite line B); 7.94 µM (active) in [5]; 1.12 µM (active) in [6]; 0.794 µM (active) in assay [14]; 1.26 µM (active) in [15]. Moreover, the Potency in assay [7] is 3.98 µM (active); in assay [16], 1.26 µM (active); in [8], 0.562 µM (active); in [9], 4.47 µM (active); in assay [12], 4.47 µM (active); in assay [13], 5.36 µM (active). For the same compound, in assay [10], the Potency was 6.01 µM (active).
As for `c1cnc(N2CCN(Cc3ccc4c(c3)OCO4)CC2)nc1`, the Potency result in [1], in [2], in assay [5], in assay [6], in [14] and in [15] was “inactive” throughout. The Potency result in assay [7], in [16], in assay [8], in assay [9], in assay [12] and in assay [13] was “inactive” in each case. The Potency result in assay [10] is “inactive”. Further, the activity, negative = inhibition in assay [4] (parasite line A) is 13.8% (inactive); in assay [4] (parasite line B), 17.3% (inactive).
`NC(N)=N/N=C/c1c(Cl)cccc1Cl`: the Potency result in [1], in assay [2], in assay [5] and in assay [15] was “inactive” each time. The result in [3] was inactive. Also, the Potency in assay [6] is 11.2 µM (active).
Consider `NCCCNCCSP(=O)(O)O`, for which the Potency result in assay [1], in [2], in assay [5], in assay [6], in assay [14] and in assay [15] was “inactive” throughout. The Potency entry in [7], in assay [16], in [8], in assay [9], in [12] and in assay [13] was “inactive” each time. The Potency entry in assay [10] is “inactive”. Moreover, the activity, negative = inhibition in assay [4] (parasite line A) is 8.13% (inactive); in [4] (parasite line B), 13.6% (inactive).
In the case of `CC(C)NNC(=O)c1ccncc1`, the Potency entry in assay [1], in [2], in assay [5], in [6], in assay [15] and in assay [7] was “inactive” each time. Further, the Potency result in assay [8], in assay [9], in [13] and in assay [10] was “inactive” each time. In addition, in [3], the result was inactive. Also, the activity, negative = inhibition in assay [4] (parasite line A) was -11.8% (inactive). In addition, the Potency in assay [14] is 7.94 µM (active); in assay [12] it was 4.47 µM (active).
With `Fc1ccc(C(c2ccc(F)cc2)N2CCN(C/C=C/c3ccccc3)CC2)cc1`, the Potency result in assay [1] and in assay [2] was “inactive” each time. Further, the outcome in assay [3] was inactive. The values for the Potency in assay [6] and in [15] were 4.47 µM (active) and 10 µM (active), respectively.
For the compound `C[N+](C)(C)CCOC(N)=O`, the Potency result in [1], in assay [2], in [5], in [6], in assay [14] and in [15] was “inactive” throughout. The Potency entry in assay [7], in assay [16], in assay [8], in assay [9], in [12] and in assay [13] was “inactive” in each case. Also, the Potency result in [10] was “inactive”. Besides, the activity, negative = inhibition is 16.8% (inactive) in assay [4] (parasite line A) and 9.29% (inactive) in [4] (parasite line B).
